# Experimental data as given in PubChem BioAssay AID1159580 (chemical genetic matrix, 2015).
# Values joined by “and” are separate entries in the source; they are usually repeats but may differ in a detail not shown here. Equal values may be shown once. About 2,000 (36%) of roughly 5,500 compounds were called active. Inconclusive results (about 18%) are left out. This is one part of the list. A number with no mark means an inactive call. Rule as the data show it: active = normalized growth mostly below about 0.91 (no sharp cut-off); inconclusive = no clear call, values can overlap the other calls; inactive = mostly above about 0.92.
# Assay: chemical genetic growth profiling, strain panel (AID 1159580);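 also: tested at 20 µM; growth read once vehicle control cultures reached saturation at 30 °C; 1 = growth at the plate median or of vehicle wells; lower values mean less growth of the strain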
# Settings: growth OD
compound,measurement,setting,value
CC1(C)C2(Cl)C(Cl)C(Cl)C(Cl)(C(Cl)Cl)C1(Cl)C2Cl (configuration not stated),normalized growth,"S. cerevisiae deletion strains, locus YAL013W, strain DEP1, active compounds read low",0.98
same,normalized growth,"S. cerevisiae deletion strains, locus YBR021W, strain FUR4, active compounds read low",0.985
same,normalized growth,"S. cerevisiae deletion strains, locus YBR229C, strain ROT2, active compounds read low",0.985
same,normalized growth,"S. cerevisiae deletion strains, locus YCL029C, strain bik1, active compounds read low",0.982
same,normalized growth,"S. cerevisiae deletion strains, locus YDL035C, strain GPR1, active compounds read low",0.947
same,normalized growth,"S. cerevisiae deletion strains, locus YDL074C, strain BRE1, active compounds read low",0.918
same,normalized growth,"S. cerevisiae deletion strains, locus YDL101C, strain DUN1, active compounds read low",0.982
same,normalized growth,"S. cerevisiae deletion strains, locus YDL134C, strain PPH21, active compounds read low",0.981
same,normalized growth,"S. cerevisiae deletion strains, locus YDL185W, strain tfp1, active compounds read low",0.976
same,normalized growth,"S. cerevisiae deletion strains, locus YDL192W, strain arf1, active compounds read low",0.98
same,normalized growth,"S. cerevisiae deletion strains, locus YDR101C, strain arx1, active compounds read low",0.993
same,normalized growth,"S. cerevisiae deletion strains, locus YDR150W, strain NUM1, active compounds read low",0.994
same,normalized growth,"S. cerevisiae deletion strains, locus YDR162C, strain NBP2, active compounds read low",0.968
same,normalized growth,"S. cerevisiae deletion strains, locus YDR318W, strain mcm21, active compounds read low",0.95
same,normalized growth,"S. cerevisiae deletion strains, locus YDR388W, active compounds read low",0.964
same,normalized growth,"S. cerevisiae deletion strains, locus YDR502C, strain sam2, active compounds read low",0.957
same,normalized growth,"S. cerevisiae deletion strains, locus YEL061C, strain CIN8, active compounds read low",0.992
same,normalized growth,"S. cerevisiae deletion strains, locus YER110C, active compounds read low",0.984
same,normalized growth,"S. cerevisiae deletion strains, locus YER155C, strain BEM2, active compounds read low",1
same,normalized growth,"S. cerevisiae deletion strains, locus YER167W, strain BCK2, active compounds read low",0.975
same,normalized growth,"S. cerevisiae deletion strains, locus YGL078C, strain dbp3, active compounds read low",0.982
same,normalized growth,"S. cerevisiae deletion strains, locus YGL086W, strain mad1, active compounds read low",0.962
same,normalized growth,"S. cerevisiae deletion strains, locus YGL248W, strain PDE1, active compounds read low",0.979
same,normalized growth,"S. cerevisiae deletion strains, locus YGR078C, strain PAC10, active compounds read low",0.94
same,normalized growth,"S. cerevisiae deletion strains, locus YGR135W, strain pre9, active compounds read low",0.951
same,normalized growth,"S. cerevisiae deletion strains, locus YGR229C, strain SMI1, active compounds read low",0.865
same,normalized growth,"S. cerevisiae deletion strains, locus YGR252W, strain gcn5, active compounds read low",0.956
same,normalized growth,"S. cerevisiae deletion strains, locus YHR030C, strain SLT2, active compounds read low",0.995 and 0.96
same,normalized growth,"S. cerevisiae deletion strains, locus YHR079C, strain IRE1 (second series), active compounds read low",0.975
same,normalized growth,"S. cerevisiae deletion strains, locus YHR079C, strain IRE1, active compounds read low",0.946
same,normalized growth,"S. cerevisiae deletion strains, locus YHR094C, strain hxt1, active compounds read low",0.981
same,normalized growth,"S. cerevisiae deletion strains, locus YHR129C, strain ARP1, active compounds read low",0.984
same,normalized growth,"S. cerevisiae deletion strains, locus YHR200W, strain rpn10, active compounds read low",0.979
same,normalized growth,"S. cerevisiae deletion strains, locus YIL066C, strain RNR3, active compounds read low",0.891
same,normalized growth,"S. cerevisiae deletion strains, locus YIL073C, strain SPO22, active compounds read low",0.829
same,normalized growth,"S. cerevisiae deletion strains, locus YIL125W, strain kgd1, active compounds read low",0.981
same,normalized growth,"S. cerevisiae deletion strains, locus YIR030C, strain dcg1, active compounds read low",0.978
same,normalized growth,"S. cerevisiae deletion strains, locus YJL095W, strain BCK1, active compounds read low",0.954 and 0.978
same,normalized growth,"S. cerevisiae deletion strains, locus YJL134W, strain LCB3, active compounds read low",0.991
same,normalized growth,"S. cerevisiae deletion strains, locus YJL168C, strain set2, active compounds read low",0.978
same,normalized growth,"S. cerevisiae deletion strains, locus YJL187C, strain SWE1 (second series), active compounds read low",0.983
same,normalized growth,"S. cerevisiae deletion strains, locus YJR043C, strain POL32, active compounds read low",1.01
same,normalized growth,"S. cerevisiae deletion strains, locus YJR066W, strain TOR1, active compounds read low",0.935
same,normalized growth,"S. cerevisiae deletion strains, locus YJR075W, strain HOC1, active compounds read low",0.954
same,normalized growth,"S. cerevisiae deletion strains, locus YKL009W, strain mrt4, active compounds read low",0.971
same,normalized growth,"S. cerevisiae deletion strains, locus YKL068W, active compounds read low",0.971
same,normalized growth,"S. cerevisiae deletion strains, locus YKL085W, strain MDH1 (second series), active compounds read low",0.968
same,normalized growth,"S. cerevisiae deletion strains, locus YKL085W, strain MDH1, active compounds read low",0.968
same,normalized growth,"S. cerevisiae deletion strains, locus YKL190W, strain CNB1, active compounds read low",0.989
same,normalized growth,"S. cerevisiae deletion strains, locus YKR001C, strain vps1, active compounds read low",0.932
same,normalized growth,"S. cerevisiae deletion strains, locus YLR039C, strain RIC1, active compounds read low",0.79
same,normalized growth,"S. cerevisiae deletion strains, locus YLR058C, strain SHM2, active compounds read low",0.978
same,normalized growth,"S. cerevisiae deletion strains, locus YLR102C, strain apc9, active compounds read low",0.986
same,normalized growth,"S. cerevisiae deletion strains, locus YLR113W, strain HOG1, active compounds read low",0.948
same,normalized growth,"S. cerevisiae deletion strains, locus YLR262C, strain YPT6, active compounds read low",0.768
same,normalized growth,"S. cerevisiae deletion strains, locus YLR268W, strain sec22, active compounds read low",0.956
same,normalized growth,"S. cerevisiae deletion strains, locus YLR330W, strain CHS5, active compounds read low",0.992
same,normalized growth,"S. cerevisiae deletion strains, locus YLR342W, strain FKS1 (second series), active compounds read low",0.893
same,normalized growth,"S. cerevisiae deletion strains, locus YLR371W, strain rom2, active compounds read low",0.986
same,normalized growth,"S. cerevisiae deletion strains, locus YLR418C, strain cdc73, active compounds read low",0.755 (active)
same,normalized growth,"S. cerevisiae deletion strains, locus YML016C, strain PPZ1, active compounds read low",0.984
same,normalized growth,"S. cerevisiae deletion strains, locus YML032C, strain rad52, active compounds read low",0.954
same,normalized growth,"S. cerevisiae deletion strains, locus YML124C, strain tub3, active compounds read low",0.982
same,normalized growth,"S. cerevisiae deletion strains, locus YMR078C, strain ctf18, active compounds read low",0.961
same,normalized growth,"S. cerevisiae deletion strains, locus YMR223W, strain ubp8, active compounds read low",0.939
same,normalized growth,"S. cerevisiae deletion strains, locus YMR263W, strain SAP30, active compounds read low",0.993
same,normalized growth,"S. cerevisiae deletion strains, locus YMR307W, strain GAS1, active compounds read low",0.887
same,normalized growth,"S. cerevisiae deletion strains, locus YNL067W, strain RPL9B, active compounds read low",0.987
same,normalized growth,"S. cerevisiae deletion strains, locus YNL128W, strain TEP1, active compounds read low",0.993
same,normalized growth,"S. cerevisiae deletion strains, locus YNL153C, strain GIM3, active compounds read low",0.986
same,normalized growth,"S. cerevisiae deletion strains, locus YNL183C, strain NPR1, active compounds read low",0.943
same,normalized growth,"S. cerevisiae deletion strains, locus YNL233W, strain BNI4, active compounds read low",0.989
same,normalized growth,"S. cerevisiae deletion strains, locus YNL250W, strain rad50, active compounds read low",0.969
same,normalized growth,"S. cerevisiae deletion strains, locus YNL271C, strain bni1, active compounds read low",0.97
same,normalized growth,"S. cerevisiae deletion strains, locus YNL298W, strain CLA4, active compounds read low",0.971
same,normalized growth,"S. cerevisiae deletion strains, locus YNL307C, strain MCK1, active compounds read low",0.544 (active)
same,normalized growth,"S. cerevisiae deletion strains, locus YNL322C, strain KRE1, active compounds read low",0.994
same,normalized growth,"S. cerevisiae deletion strains, locus YNR052C, strain pop2, active compounds read low",0.963
same,normalized growth,"S. cerevisiae deletion strains, locus YOL006C, strain TOP1, active compounds read low",0.867
same,normalized growth,"S. cerevisiae deletion strains, locus YOL012C, strain htz1",0.99
same,normalized growth,"S. cerevisiae deletion strains, locus YOL147C, strain pex11, active compounds read low",0.982
same,normalized growth,"S. cerevisiae deletion strains, locus YOR061W, strain CKA2, active compounds read low",0.994
same,normalized growth,"S. cerevisiae deletion strains, locus YOR069W, strain VPS5, active compounds read low",0.984
same,normalized growth,"S. cerevisiae deletion strains, locus YOR136W, strain idh2, active compounds read low",0.966
same,normalized growth,"S. cerevisiae deletion strains, locus YOR144C, strain elg1, active compounds read low",0.981
same,normalized growth,"S. cerevisiae deletion strains, locus YOR184W, strain ser1, active compounds read low",0.809 (active)
same,normalized growth,"S. cerevisiae deletion strains, locus YOR231W, strain MKK1, active compounds read low",0.964
same,normalized growth,"S. cerevisiae deletion strains, locus YOR316C, strain cot1, active compounds read low",0.977
same,normalized growth,"S. cerevisiae deletion strains, locus YPL055C, strain LGE1, active compounds read low",0.96
same,normalized growth,"S. cerevisiae deletion strains, locus YPL241C, strain CIN2, active compounds read low",0.993
same,normalized growth,"S. cerevisiae deletion strains, locus YPL256C, strain CLN2, active compounds read low",0.9
same,normalized growth,"S. cerevisiae deletion strains, locus YPR119W, strain clb2, active compounds read low",0.976
same,normalized growth,"S. cerevisiae deletion strains, locus YPR141C, strain kar3, active compounds read low",0.957
same,normalized growth,"S. cerevisiae deletion strains, locus YPR163C, strain tif3, active compounds read low",0.91 (active)
same,normalized growth,"S. cerevisiae deletion strains, locus YPR167C, strain met16, active compounds read low",0.974
same,normalized growth,"S. cerevisiae deletion strains, strain wtn01, active compounds read low",0.966
same,normalized growth,"S. cerevisiae strains, strain wild type, active compounds read low",0.986
